Assay outcomes (PubChem BioAssay)
PME-1 primary = blocks human protein phosphatase methylesterase 1; Q9Y570; recombinant PME-1, FP-Rh probe fluorescence polarization; inhibition, % at 5.9 µM; 320,000 tested, 0.53% active; AID 2130;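 active = inhibition above the campaign mean of all compounds plus 3 SD, cut at about 26% in these data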;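 note: competitive labeling of PME-1 active site by serine hydrolase directed probe; 0% = PME-1 with DMSO and 100% = wells lacking PME-1 enzyme; inhibitors block probe labeling so polarization falls and inhibition rises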
Fam108B counter = counter-screen for RBBP9 inhibitors: inhibitors of mouse Fam108B | recombinant Fam108B, FP-Rh probe fluorescence polarization | inhibition, % at 9.51 µM | AID 1947 | 300,000 tested, 0.33% active;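 active = inhibition above the screen mean inhibition plus 3 SD, computed separately per campaign, cut at about 18% in these data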;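 note: inhibitors lower polarization as less probe binds the enzyme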
LYPLA2 inh = counter-screen for PME1 inhibitors: inhibitors of human LYPLA2 | 320,000 tested, 0.38% active | inhibition, % at 5.9 µM | recombinant LYPLA2, FP-Rh probe fluorescence polarization;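 active = inhibition above the screen-wide mean plus 3 SD, limit set per campaign, cut at about 26% in these data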;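 note: 0% = LYPLA2 with DMSO and 100% = wells lacking LYPLA2 enzyme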
MEX-5 binding = C. elegans MEX-5 TCR-2 RNA binding activity; Q9XUB2; MEX-5/FITC-TCR2 RNA binding, fluorescence polarization; hits give low values; activity score (negative = inhibition of binding), % at 10 µM; 300,000 tested, 0.38% active;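 active = inhibition past about -25% in most replicates, and total fluorescence under double the plate's negative control median, limit read from the data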;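 note: 0% = DMSO and -100% = 5 µM competing unlabeled TCR2 RNA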
PREPL inhibitor = inhibitors of human prolyl oligopeptidase-like enzyme PREPL; Q4J6C6; recombinant PREPL, fluorescence polarization activity-based probe; inhibition, % at 5.96 µM; 320,000 tested, 0.68% active; AID 2751; in the data active = inhibition above about 43%;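 note: 0% = enzyme with DMSO and 100% = wells lacking enzyme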
Target sequence (Q4J6C6 whole entry, looked up): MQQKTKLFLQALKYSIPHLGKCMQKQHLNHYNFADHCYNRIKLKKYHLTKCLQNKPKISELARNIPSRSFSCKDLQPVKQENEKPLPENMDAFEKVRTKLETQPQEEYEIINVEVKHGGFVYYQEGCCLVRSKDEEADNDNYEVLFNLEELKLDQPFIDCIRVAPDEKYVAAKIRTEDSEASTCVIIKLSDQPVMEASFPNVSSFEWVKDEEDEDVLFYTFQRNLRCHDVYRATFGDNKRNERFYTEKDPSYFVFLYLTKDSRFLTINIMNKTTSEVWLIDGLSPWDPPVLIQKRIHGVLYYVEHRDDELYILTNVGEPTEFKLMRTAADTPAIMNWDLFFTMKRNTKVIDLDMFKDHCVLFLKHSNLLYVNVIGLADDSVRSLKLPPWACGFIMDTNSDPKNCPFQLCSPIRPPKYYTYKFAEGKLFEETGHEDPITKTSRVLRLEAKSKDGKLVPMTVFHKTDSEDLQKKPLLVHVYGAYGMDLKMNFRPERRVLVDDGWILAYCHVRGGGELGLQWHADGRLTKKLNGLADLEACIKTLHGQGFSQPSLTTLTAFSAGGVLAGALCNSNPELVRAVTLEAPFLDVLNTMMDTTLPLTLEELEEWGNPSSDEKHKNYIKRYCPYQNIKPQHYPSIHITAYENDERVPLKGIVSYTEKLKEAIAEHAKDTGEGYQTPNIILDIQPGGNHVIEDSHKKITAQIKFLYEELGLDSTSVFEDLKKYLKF
LYPLA1 inh = LYPLA1 (human) inhibition in PME1 counter-screen; recombinant LYPLA1, FP-Rh probe fluorescence polarization; O75608; inhibition, % at 5.9 µM; AID 2174; 320,000 tested, 0.16% active;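 active = inhibition above the mean of all tested compounds plus 3 SD, set per campaign, cut at about 14% in these data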;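 note: inhibitors block serine hydrolase probe labeling of LYPLA1 so polarization falls; 0% = enzyme with DMSO and 100% = wells lacking LYPLA1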
Numbers without * were called inactive; . = not tested or not shown. An excerpt weighted towards active compounds, which were near 1.6% of everything screened.

SMILES	PME-1 primary	Fam108B counter	LYPLA2 inh	MEX-5 binding	PREPL inhibitor	LYPLA1 inh
CCCNS(=O)(=O)c1ccc(CCC(=O)NCc2ccc3c(c2)OCO3)cc1	1.5	1.0	2.7	-35.6*	0.1	3.4
COc1ccc(C2=CC3=C(Br)C(=O)C(C)(OC(=O)c4cccs4)C(=O)C3=CO2)cc1 (stereo not drawn)	-0.8	8.2	1.6	-33.6*	13.6	-1.4
COc1ccc(C(=O)Nc2c3c(nn2C(C)(C)C)CS(=O)(=O)C3)cc1OC	0.7	-3.6	-0.4	-0.1	16.5	-2.5
COc1cc(/C=N/NC(=S)Nc2cccc(S(=O)(=O)N(C)C)c2)ccc1O	39.3*	5.2	1.6	-3.8	38.0	-5.2
CN(C)S(=O)(=O)c1cccc(NC(=S)NNC(=O)c2cc3ccccc3cc2O)c1	26.7*	.	-3.4	.	-13.6	-8.4
Cc1c(N)cc(N)cc1C(=O)O	-6.2	0.6	0.9	-49.5*	-2.7	1.5
COc1ccc(CCn2c(=N)c(C(=O)NC3CCCCC3)cc3c(=O)n4ccccc4nc32)cc1	-3.7	-0.7	1.1	-45.3*	13.2	-0.5
CCOc1cc(/C=C2/C(=N)N3N=C(CC)SC3=NC2=O)ccc1OC(=O)c1ccco1	-4.8	-1.6	1.8	2.0	40.5	-1.5
COc1cc(Br)c(/C=C/c2ccc3cccc(O)c3n2)cc1OC	-1.2	1.6	9.7	-1.5	1.4	4.8
CC(Sc1nnc(Nc2ccccc2)s1)C(=O)Nc1nc(-c2ccccc2)cs1 (stereo not drawn)	-20.8	-11.7	-32.1	-0.2	-13.6	-24.8
COc1ccc(NC(=S)N2CCN(C(=O)c3ccco3)CC2)cc1	-4.6	0.9	7.9	-1.1	1.1	2.5
C=CCNC(=O)COC(=O)CCC(=O)c1cccs1	1.3	0.3	4.7	0.0	-1.2	1.0
CCC(=O)c1ccc(N2CCN(C(=O)Cc3ccccc3)CC2)c(F)c1	4.0	3.0	3.7	-0.4	-13.6	-0.2
CC[C@@H](C)[C@@H]1CN([C@@H](C)CN2CCC[C@H]2CN2C(N)=NC[C@H]2CC(C)C)C(=N)N1CCCC1CCCC1	.	.	.	.	41.1	.
COC(=O)CCC(=O)OC1(C)C(=O)C2=CN(c3ccc(OC)cc3)C(c3ccc(OC)cc3)=CC2=C(Br)C1=O (stereo not drawn)	8.1	4.8	-1.5	-6.2	37.1	0.0
Cc1cc(C=O)c(C)n1-c1cccc(C(=O)O)c1	-6.4	1.5	-1.7	-2.8	-0.2	-3.3
CCCOc1ccc(/C=N/NC(=S)Nc2ccccc2[N+](=O)[O-])c(O)c1	30.4*	1.8	-7.2	-2.5	4.7	-7.4
COc1ccc(NC(=O)c2c[nH]n3c(=O)cc(C4CCN(C(=O)OC(C)(C)C)CC4)nc23)cc1Cl	32.8*	4.7	-3.3	-0.5	26.6	0.5
O=C(Nc1cc(C(F)(F)F)ccc1N1CCOCC1)C1=COCCO1	2.4	-0.4	1.7	2.1	13.6	1.7
CCOC(=O)c1c(-c2ccc(C)o2)csc1NC(=S)NC(=O)c1cccs1	-20.0	-37.0	-28.9	-33.9*	-18.5	-21.4
COc1ccc(-c2c(C(F)(F)F)nn(C)c2NC(=O)c2ccco2)cc1	-4.3	1.7	2.5	-1.2	7.2	-0.3
Oc1ccc(-c2nc(-c3ccc(F)cc3)c(-c3ccncc3)[nH]2)cc1	-3.0	4.5	1.9	.	6.1	2.8
CC1(OC(=O)c2cccs2)C(=O)C=C2C=C3CCCN3C=C2C1=O (stereo not drawn)	-0.1	14.4	-6.7	-27.5*	3.7	-4.8
COc1ccccc1/C=C/C=N/n1c(-c2cc(-c3ccccc3)n[nH]2)n[nH]c1=S	26.8*	2.2	0.2	-3.0	8.0	-8.8
COc1ccc2c(c1)CC/C(=C\Nc1ccc3c(c1)OCO3)C2=O	31.8*	12.0	0.1	-9.5	37.1	1.5
SMILES	PME-1 primary	Fam108B counter	LYPLA2 inh	MEX-5 binding	PREPL inhibitor	LYPLA1 inh
c1ccc2sc(Nc3nc4cc5c(cc4s3)OCO5)nc2c1	47.2*	2.6	-0.4	-0.1	14.4	-0.9
N#Cc1cc2c(=O)n3ccccc3nc2n(-c2ccccc2Cl)c1=O	1.5	-0.3	-1.2	-26.7*	0.6	1.3
CCOc1cc(/C=C2/C(=O)N(c3ccccc3)N=C2C)ccc1OC(=O)c1ccco1	1.7	3.4	-8.6	0.5	45.5*	-4.4
C#CCOCCOCCOCCNc1nc(N2CCN(C(=O)[C@H](CCC(=O)O)n3cc(C(N)Cc4ccc(O)cc4)nn3)CC2)nc(N2CCN(C(=O)[C@H](Cc3cc4ccccc4[nH]3)n3cc(C(N)[C@H](C)CC)nn3)CC2)n1 (stereo partly drawn)	3.9	-2.4	1.2	1.0	41.5	-2.4
CCC1C(=O)N=C(SCC(=O)NC2CCCCC2)NC1=O (stereo not drawn)	1.1	6.0	3.6	-0.2	3.6	-0.1
Nc1cc2c3c(cccc3c1)C(=O)N(CCN1CCCC1)C2=O	-4.5	0.3	-3.8	-28.1*	29.1	-1.6
COc1ccccc1N=Nc1nc(-c2ccccc2)c(-c2ccccc2)[nH]1	8.7	5.1	-5.5	-0.9	16.0	-8.8
Cc1ccc2c(=O)c(C(=O)NCc3cccs3)c[nH]c2c1	-1.8	-1.9	5.1	1.8	73.8*	0.7
C=CC[C@@H]1C=C(C)C[C@H](C)C[C@H](OC)[C@H]2O[C@@](O)(C(=O)C(=O)N3CCCC[C@H]3C(=O)O[C@H](/C(C)=C/[C@@H]3CC[C@@H](O)[C@H](OC)C3)[C@H](C)[C@@H](O)CC1=O)[C@H](C)C[C@@H]2OC	-7.0	-4.4	-2.2	-1.3	55.3*	-0.1
C#CCOCCOCCOCCNc1nc(N2CCN(C(=O)[C@H](Cc3cc4ccccc4[nH]3)n3cc(C(N)CC(C)C)nn3)CC2)nc(N2CCN(C(=O)[C@H](CCC(=O)O)n3cc(C(N)[C@H](C)CC)nn3)CC2)n1 (stereo partly drawn)	0.6	0.7	9.5	5.0	22.2	2.3
Cc1c(Cl)cccc1NC(=O)NNC(=O)CCc1ccccc1	1.5	2.3	6.7	-2.2	-0.7	4.3
O=C(O)c1cccc(-n2c(/C=C/c3ccc([N+](=O)[O-])cc3)nc3ccccc3c2=O)c1	30.2*	0.7	9.9	-3.7	7.0	3.5
CC(=O)c1c(C)[nH]c(C(=O)NCCN2CCC(C)CC2)c1C	4.4	0.0	1.5	2.4	1.2	-1.8
CCCn1c(=N)c(C(=O)NCC2CCCO2)cc2c(=O)n3cccc(C)c3nc21 (stereo not drawn)	-6.1	-2.5	-1.7	-26.9*	11.6	-0.9
COc1ccc(C(=O)c2oc3ccc(OC)cc3c2N)cc1	33.0*	8.7	3.8	2.4	29.2	3.6
COc1cc(C2c3c(oc4ccccc4c3=O)C(=O)N2Cc2ccncc2)ccc1O (stereo not drawn)	-8.9	-2.6	-5.0	0.1	10.2	-4.6
CS(=O)(=O)c1ccccc1-c1nnc(NC(=O)C2=COCCO2)o1	0.3	-1.0	-0.1	-2.2	2.2	-3.9
CCCCOc1ccc(CSc2n[nH]c(C)n2)cc1	1.7	2.6	1.6	-2.9	1.7	2.0
COc1ccc(N2CCc3c(C)nc4c(OC)cc(OC)cc4c32)c(OC)c1	-1.2	-0.6	10.7	0.2	48.0*	2.2
CCCCN1C(=O)C2Cc3c([nH]c4ccccc34)CN2C1=S (stereo not drawn)	21.9	-0.7	7.4	-27.9*	0.4	-2.4
Nc1c(C(=O)N2CCCCC2)sc2nc3c(cc12)CCCC3	6.2	-0.8	2.7	-1.9	7.6	-3.7
O=C1CC(c2ccco2)CC2=C1C=Nc1ccccc1N2 (stereo not drawn)	-1.0	-1.3	7.9	-0.1	-9.9	2.9
CCOc1ccc(OCC)c(NC(=O)C2CCN(S(=O)(=O)c3cccnc3)CC2)c1	-0.6	0.6	8.5	1.5	8.3	1.0
Cc1cccn2c(=O)c3cc(C(=O)NCC4CCCO4)c(=N)n(CCN4CCOCC4)c3nc12 (stereo not drawn)	-0.6	-3.3	-3.8	-6.3	20.2	-1.4
CCCN(CCC)CCNC(=O)C1CCN(Cc2nc(-c3ccc(Cl)cc3)oc2C)CC1	2.5	-4.3	-3.8	-0.2	45.1*	-2.3
